Screening data: PubChem, National Center for Advancing Translational Sciences (NCATS)
An excerpt weighted towards active compounds, which were near 10% of everything screened.
ALDH1A1 block: blocks purified human ALDH1A1 activity. P00352. Purified ALDH1A1, NADH fluorescence, propionaldehyde substrate. Potency, µM (series often up to 75.3 µM), for the others: at the top dose activity, negative = inhibition, hits mostly inhibitors. 220,000 compounds, 7.3% hits. AID 1030;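 also: potency is read from the fitted curve at half-maximal effect; plate controls were no enzyme wells and a reference inhibitor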
HPGD block: HPGD (human) dehydrogenase inhibition | P15428 | 150,000 compounds, 4.3% hits | Potency, µM, without a hit: at the highest dose activity change, negative = inhibition, usual class: inhibitors | purified HPGD, NADH fluorescence kinetic, PGE2 substrate; also: potency is read from the fitted curve at half-maximal effect
Target sequence (P15428 whole entry, looked up): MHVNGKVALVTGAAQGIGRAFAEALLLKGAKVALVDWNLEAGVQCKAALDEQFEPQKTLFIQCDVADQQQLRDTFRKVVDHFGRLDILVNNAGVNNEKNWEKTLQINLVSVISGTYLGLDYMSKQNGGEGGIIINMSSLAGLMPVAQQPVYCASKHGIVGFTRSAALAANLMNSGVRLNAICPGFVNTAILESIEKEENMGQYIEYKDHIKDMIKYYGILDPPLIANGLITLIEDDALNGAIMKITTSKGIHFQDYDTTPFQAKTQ
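20 nM HPGD preincubated 15 min at room temperature with compound in 50 mM Tris-HCl pH 8, 0.01% Tween 20. Started with 1 mM NAD+ and 30 uM prostaglandin E2; NADH fluorescence (360/450 nm) read 5 times over 30-s intervals, last minus first.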
PNC assembly inh: perinucleolar compartment assembly inhibition; activity change (PNC), negative = inhibition, % at 10 µM; PC3M PTB-GFP, PNC prevalence imaging, 16 h; active compounds read low; 140,000 compounds, 3.1% hits;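 active = readout at or below -70, meaning at least 70% loss of cells showing the perinucleolar compartment, a nuclear body marking cancer cells; inconclusive = readout between -30 and a set limit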;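 also: plate controls were DMSO wells for no effect and camptothecin positive control wells for full effect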
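Compounds are pinned in duplicate onto adhered PC3M cells stably expressing GFP-tagged PTB and incubated 16 h at 37 C. Cells are then fixed, nuclei stained with Hoechst, and PNC-positive cells counted.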
12-hLO inh: inhibitors of human 12-lipoxygenase (ALOX12); P18054; purified 12-hLO, xylenol orange hydroperoxide absorbance; Potency, µM (series often up to 57.1 µM), inactives show top-dose activity change, negative = inhibition, actives largely listed as inhibitors; 150,000 compounds, 0.12% hits; active = well fitted inhibition curve with a large enough effect; inconclusive = small, poorly fitted or top-dose-only effect; also: potency is read from the fitted curve at half-maximal effect; nearly all actives have a fitted effect of over 55% in size
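Purified human 12hLO (150 nM), preincubated 15 min with compound, then 40 uM arachidonic acid for 30 min, room temperature, Hepes pH 7.0 with 0.01% Triton X-100. Hydroperoxide detected by ferrous iron/xylenol orange; 573/405 nm absorbance ratio gives reaction progress.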
LMNA splice mod: modulators of lamin A splicing | HeLa LMNA splicing GFP/RFP minigene ratio, 48 h | Potency, µM (series often up to 46.1 µM), inactives show top-dose ratio change, negative = inhibition, actives largely listed as inhibitors | 200,000 compounds, 0.01% hits | AID 1487; active = well fitted inhibition curve with a large enough effect in the signal ratio, with a control signal flat, not every such curve was filed as active; inconclusive = small, poorly fitted or top-dose-only effect, or effect the other way, or a change in a side signal; the % refers to the signal ratio; also: potency is read from the fitted curve at half-maximal effect
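Read-out is the ratio of GFP to DsRed2 object intensity, acquired by 488 nm laser-scanning cytometry on HeLa lamin A-EGFP minigene reporter cells. Compound incubation 48 hrs at 37 °C in Opti-MEM with 2% FBS; DMSO 0.5% final.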
The depositor's hits bear a star; ? = inconclusive; . = not tested or not shown; ! = repeats disagree; [ ] = remark or other dose. Unless noted, calls follow the shape of the dose curve; as a rule, active = well fitted inhibition curve with a large enough effect (not every such curve was filed as active); inconclusive = small, poorly fitted or top-dose-only effect, or another doubt; inactive = no such curve, though single readings can be large or run the other way. Unless noted, % is scaled to controls: 0 for no effect and ±100 for the full control effect.

SMILES	ALDH1A1 block	HPGD block	PNC assembly inh	12-hLO inh	LMNA splice mod
CCOc1ncccc1C(=O)Nc1nnc(C(CC)CC)s1	4.5µM*	.	.	.	.
O=C1NC(=O)c2cc(NC(=O)C3CCCO3)ccc21 (stereo unspecified)	?	?	-6	10%	3%
CCCC(=O)NC(=S)Nc1cccc(C(C)=O)c1	-11%	16µM*	38	-6%	11%
CCN(CC)S(=O)(=O)c1ccc(N2CCOCC2)c(NC(=O)COc2ccccc2C#N)c1	13µM*	.	.	.	.
O=C(NC(NC(=S)Nc1ccc(Cl)cc1)C(Cl)(Cl)Cl)c1ccco1 (stereo unspecified)	?	-10%	4	-12%	?
O=c1cc(CSc2nnc(Nc3ccccc3F)s2)nc2sccn12	-10%	.	.	.	.
C[C@H]1Cc2c(-c3ccccc3)nc3c(c2CO1)CN(S(=O)(=O)c1ccc2c(c1)OCCN2C)CC3	-4%[13.5 µM]	-9%	.	6%[11.4 µM]	-16%[9.22 µM]
O=C(OCc1nnc(-c2ccc(Cl)cc2)o1)c1ccncc1	-35%	-29%	28	-23%	0%
CCC(CO)NC(=O)c1cc2c(s1)CCC2 (stereo unspecified)	3%	-4%	56	5%	10%
CC(=O)NCCC(=O)Nc1sc2c(c1-c1nc3ccccc3[nH]1)CCCC2	?	?	-80*	1%	-9%
CCOC(=O)c1[nH]c(C)c(CCC(=O)NCc2ccc(N(C)C)cc2)c1C	.	.	.	.	3%[46 µM]
COc1ccc(CCNC(=O)c2cc(-c3ccccc3O)n[nH]2)cc1OC	7%	28µM*	?	-12%	-17%
COc1ccc(-n2ncc(C(=O)NCc3ccc4c(c3)OCO4)c2C2CCN(C(=O)OC(C)(C)C)CC2)cc1	.	.	.	.	-4%[46 µM]
CCOc1cc(N2CCOCC2)c(OCC)cc1NC(=O)Cc1cccc(OC)c1	-3%	.	-12	-11%	9%
CCC1(C)Cc2ccccc2-c2c1c(=O)n(-c1ccc(C)cc1)c1nnnn21 (stereo unspecified)	?	9%	22	4%	2%
COc1cc(C(=O)OCc2cc(=O)n3ccsc3n2)cc(OC)c1OC	.	.	.	.	-19%[46 µM]
COc1ccccc1NC(=O)C(=O)N/N=C(\C)CC(=O)Nc1ccc(OCc2ccccc2)cc1	1%	-14%	87	7%	-2%
COc1ccc(CCC(=O)NC2CC(=O)N(c3ccc(F)cc3)C2)cc1 (stereo unspecified)	.	.	.	.	-2%[46 µM]
O=C(O)c1ccc(-n2c(-c3ccc(Br)cc3)n[nH]c2=S)cc1	28µM*	?	?	4%	-8%
O=C(Nc1cccc(S(=O)(=O)N2CCOCC2)c1)c1c2c(nc3ccccc13)CCC2	-2%	-11%	-12	-3%	8%
N#CC1=C(N)NC(SCc2ccccc2)=C(C#N)C12CCCCC2	13µM*	-27%	19	-21%	0%
COc1cccc(C(=O)Nc2nc(-c3ccncc3)cs2)c1	20µM*	.	.	.	3%[9.22 µM]
O=C(CCSCc1cccc(Cl)c1)N1CCN(c2ccc(Cl)cc2)CC1	.	.	.	.	-10%[46 µM]
Cc1cc(C)cc(NC(=O)c2cc(C)nc3c2c(C)nn3-c2ccccc2)c1	.	.	.	.	-7%[46 µM]
O=C(Nc1c2c(nn1-c1ccc(Cl)cc1)CS(=O)(=O)C2)c1ccc(Br)cc1	.	.	.	.	-20%[46 µM]
SMILES	ALDH1A1 block	HPGD block	PNC assembly inh	12-hLO inh	LMNA splice mod
Cc1ccc(Cl)cc1NC(=S)N(Cc1cccnc1)Cc1ccccc1Cl	11µM*	.	.	.	6%[9.22 µM]
CC1(C)CC(=O)C2=C(C1)OC(N)=C(C#N)C2C1C=CCCC1 (stereo unspecified)	4µM*	-25%	?	-12%	5%
Cc1cc(C(=O)CCC(=O)N2CCN(S(=O)(=O)c3cccs3)CC2)c(C)s1	-10%	-7%	-100*	-5%	-17%
Cc1ccc(S(=O)(=O)NCc2ccc(C(=O)N3CCCC3)cc2)cc1	?	20µM*	50	-5%	-11%
NS(=O)(=O)c1ccc(CNC(=S)Nc2ccc(F)c(Cl)c2)cc1	-21%	.	.	.	.
CC1CN(C(=O)c2cccc(C(=O)N3CC(C)OC(C)C3)c2)CC(C)O1 (stereo unspecified)	9%	-9%	1	0%	7%
CCN(c1ccc(C)cc1C)S(=O)(=O)c1nnc(NC(=O)c2ccccc2OC)s1	.	.	.	.	7%[46 µM]
CC1CCCCN1CCNC(=O)C1CCN(S(=O)(=O)c2cccc3cccnc23)CC1 (stereo unspecified)	-2%	-9%	-11	-2%	-12%
Cc1cn([C@H]2C=C[C@@H](CO)O2)c(=O)[nH]c1=O	0%	-6%	65	-1%	?
COc1cc(C(c2c(C)[nH][nH]c2=O)c2c(C)[nH][nH]c2=O)ccc1OS(=O)(=O)c1ccc(C)cc1	-5%	-5%	-22	-5%	13%
Cn1c(=O)c(=O)n(C)c2cc(S(=O)(=O)Nc3ccc4c(c3)OCCO4)ccc21	-2%	25µM*	?	-3%	1%
CCOc1ccc(C2C(=O)N(C3CCCCC3)CC(=O)N2Cc2ccc(F)cc2)cc1OC (stereo unspecified)	.	.	.	.	5%[46 µM]
CCC1CCc2c(sc(NC(=O)C3CC=CCC3C(=O)O)c2C#N)C1 (stereo unspecified)	1.8µM*	32µM*	8	-4%	-7%
COc1ccccc1N(CC(=O)N/N=C/c1ccc(OCC(=O)NCc2ccco2)cc1)S(=O)(=O)c1ccc(C)cc1	-10%	16µM*	30	3%	4%
Cc1ccc(-c2csc3ncnc(OCC(=O)NC(=O)NCc4ccco4)c23)cc1	?	?	-125*	-20%	11%
Cc1c(Cl)cccc1NC(=S)N=Nc1c(O)n(CN2CCOCC2)c2ccccc12	?	-9%	?	-1%	?
CC(=O)Nc1ccc(S(=O)(=O)Nc2nc3ccccc3nc2N2CCc3ccccc3C2)cc1	11µM*	-24%	41	-3%	-8%
CCc1cnc2c(c1SCC(=O)c1ccc(OC)cc1)c(=O)n(C)c(=O)n2C	.	.	.	.	-5%[46 µM]
Cc1ccc(SCc2[nH]nc3c2C2(CCSCC2)C(C#N)=C(N)O3)cc1	10µM*	-14%	-2	-30%	-6%
O=C(CCCn1c(SCC(=O)c2ccc(O)c(O)c2)nc2ccccc2c1=O)NCC1CCCO1 (stereo unspecified)	18µM*	5µM*	?	?	1%
O=C(COc1ccccc1Cl)NC(=S)Nc1cccc(NC(=O)c2ccccc2Cl)c1	?	-20%	1	-8%	2%
O=S(=O)(Nc1nc2ccccc2nc1N1CCc2ccccc2C1)c1ccc(Cl)cc1	?	-19%	51	-1%	?
O=C(c1cnccn1)N1CCC[C@@]2(CCN(c3cccc(-c4ccccc4)c3)C2)C1	-9%	-12%	.	?	.
CN(C)c1ccc(C2C3C(=O)NC(=O)C3ON2c2ccc(Cl)cc2)cc1 (stereo unspecified)	25µM*	-8%	?	-24%	-9%
CCOC(=O)c1cccc(NC(=O)NCc2ccc3c(c2)CCN3C(=O)CC)c1	.	.	.	.	22%[46 µM]
Cc1cc(C)cc(N2CC(c3nc(-c4cccc(Cl)c4)no3)CC2=O)c1 (stereo unspecified)	.	.	.	.	-23%[46 µM]
CS(=O)(=O)N1CCC2(CC1)CN(C(=O)Nc1ccccc1)C2	6%	-7%	.	1%	.
